High-throughput results (PubChem BioAssay)
PREPL inhibitor: human PREPL enzyme inhibition; AID 2751; inhibition, % at 5.96 µM; recombinant PREPL, fluorescence polarization activity-based probe; hit rate 0.68% among 320,000; in the data active means inhibition above about 43%
Target sequence (Q4J6C6 whole entry, looked up): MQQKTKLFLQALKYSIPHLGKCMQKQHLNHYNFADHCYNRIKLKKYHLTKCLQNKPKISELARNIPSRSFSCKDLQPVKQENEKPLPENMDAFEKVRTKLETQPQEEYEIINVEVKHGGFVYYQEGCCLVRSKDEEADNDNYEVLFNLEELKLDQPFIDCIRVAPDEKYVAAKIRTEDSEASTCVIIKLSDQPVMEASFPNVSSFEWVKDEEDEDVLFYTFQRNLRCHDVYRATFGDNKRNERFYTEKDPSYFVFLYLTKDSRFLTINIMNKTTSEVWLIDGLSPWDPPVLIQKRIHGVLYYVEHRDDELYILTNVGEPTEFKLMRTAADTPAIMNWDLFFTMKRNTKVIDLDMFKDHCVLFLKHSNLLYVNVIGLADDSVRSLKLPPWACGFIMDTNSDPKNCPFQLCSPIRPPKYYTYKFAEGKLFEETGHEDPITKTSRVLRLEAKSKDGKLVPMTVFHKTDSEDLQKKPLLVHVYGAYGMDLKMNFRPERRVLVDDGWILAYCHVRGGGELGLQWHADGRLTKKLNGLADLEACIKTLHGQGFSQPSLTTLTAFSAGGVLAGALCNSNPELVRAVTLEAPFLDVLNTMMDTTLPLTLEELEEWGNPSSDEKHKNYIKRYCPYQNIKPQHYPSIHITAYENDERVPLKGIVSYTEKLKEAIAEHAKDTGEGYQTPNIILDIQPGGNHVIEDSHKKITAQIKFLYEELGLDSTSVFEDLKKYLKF
PP5 inh: inhibitors of human protein phosphatase 5 (PP5) | P53041 | purified PP5c, OMFP substrate fluorescence | inhibition, % at 6.7 µM | hit rate 0.18% among 320,000;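 active means inhibition above the campaign's mean inhibition across all tested compounds plus 3 SD, cut at about 9.5% in these data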
NadD inh: blocks S. aureus nicotinate mononucleotide adenylyltransferase | hit rate 0.78% among 360,000 | inhibition, % at 20 µM | AID 602399 | purified NadD enzyme, colorimetric absorbance read-out; in the data active means inhibition above about 26%
PP1 counter: counter-screen for PP5 inhibitors: inhibitors of human PP1-alpha; purified PP1alpha, OMFP fluorescence; hit rate 0.9% among 320,000; P62136; inhibition, % at 6.7 µM;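 active means inhibition above the mean inhibition of all tested compounds plus 3 SD, computed separately for each screening campaign, cut at about 15% in these data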
Rpn11 block: blocks the human proteasome subunit Rpn11 | O00487 | human 26S proteasome, Ub4-pepOG fluorescence polarization; 20S core pre-blocked with epoxomicin | inhibition, % at 20 µM | hit rate 0.59% among 360,000 | AID 588493;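 active means inhibition at 20 µM, scaled to each plate's controls, above about 33%, limit read from the data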
NadD inh conf: confirmation of Staphylococcus aureus NadD inhibitors; shares compounds with NadD inh; purified S. aureus NadD, colorimetric enzyme assay; inhibition, % at 20 µM; hit rate 13% among 2,000; in the data active means inhibition mostly above about 42%, no sharp cut-off; inactive means mostly below about 42%
Of the large screens only hits and unclear results are named; the others gave an inactive call (follow-up assays come after a bar, where shown). An excerpt weighted towards active compounds, which were near 2.4% of everything screened.

COC(=O)CCC(=O)OC1(C)C(=O)C=C2C=C(C3CC3)N(Cc3ccco3)C=C2C1=O (stereo not drawn)	none
CCN(CC)S(=O)(=O)c1ccc(C(=O)Nc2nnc(-c3ccco3)o2)cc1	none
CS(=O)(=O)Nc1ccccc1-c1cccc2nccn12	none (no result: PREPL inhibitor, PP5 inh, PP1 counter)
COc1cc(OC)cc(-c2c(-c3cccs3)c3cc(-c4ccn[nH]4)ccc3n2C)c1	NadD inh 37.7 | NadD inh conf inactive
Clc1ccc(-c2ccc(-c3nn4c(-c5ccco5)nnc4s3)o2)cc1	NadD inh 35 | NadD inh conf inactive
CC1CCCCC1NC(=O)COC(=O)c1c2c(nc3ccccc13)/C(=C/c1ccco1)CC2 (stereo not drawn)	NadD inh 85 | NadD inh conf inactive
O=C(CCC(=O)c1ccc(Cl)cc1)OCn1nnc2ccccc2c1=O	none (no result: PP5 inh, PP1 counter)
CC12CCC(=O)N1C(C(=O)Nc1cc(S(=O)(=O)N3CCCCCC3)ccc1OCC(F)(F)F)CS2 (stereo not drawn)	none
O=C(/C=C/c1ccc2ccccc2c1)c1ccoc1	NadD inh 30.3 | NadD inh conf inactive
COc1ccc(C(=O)NCC(=O)OCC(=O)NCc2ccc3c(c2)OCO3)cc1	none (no result: PP5 inh, PP1 counter)
CC(C)(C)n1nc2c(c1NC(=O)c1ccc(S(=O)(=O)N3CCCC3)cc1)CSC2	NadD inh 31.2 | NadD inh conf 47.7
COc1ccccc1C(=O)NCC(=O)NCc1cc(=O)n(C)c(=O)n1C	NadD inh 62 | NadD inh conf inactive
Cc1ccc(Cl)cc1Nc1nc(-c2sc(NC(=O)C(C)(C)C)nc2C)cs1	NadD inh 34 | NadD inh conf inactive
O=C(O)c1ccc(CNC(=O)C2CCN(S(=O)(=O)c3ccc4c(c3)OCCO4)CC2)cc1	none (no result: PREPL inhibitor, PP5 inh, PP1 counter)
Cc1ccc(-n2nc3c(c2NC(=O)c2cccs2)CSC3)cc1	NadD inh 56 | NadD inh conf 77
c1cc(CNCCCN2CCOCC2)ccn1	none
CC(C)n1c(=O)c2ccccc2n1Cc1cn(-c2ccc(Cl)cc2)nn1	none (no result: PREPL inhibitor, PP5 inh, PP1 counter)
COc1ccc(C2CC(c3ccccc3)=NN2C(=O)COC(=O)c2cccnc2Cl)cc1 (stereo not drawn)	none
O=C(NCc1cccc2ccccc12)c1cccs1	none
O=c1oc2ccc3ccccc3c2cc1-c1nnc(-c2cccs2)o1	NadD inh 50 | NadD inh conf inactive
S=c1nc[nH]c2c1sc1nc(-c3ccccc3)c3c(c12)CCCC3	NadD inh 40.0 | NadD inh conf inactive
O=C(NCc1ccc(F)cc1)c1cccc(S(=O)(=O)N2CCOCC2)c1	none
N#C/C(=C\Nc1ccc2cn[nH]c2c1)c1nc(-c2ccc(Cl)cc2)cs1	NadD inh 40 | NadD inh conf inactive
Cc1ccc(NC(=O)C2(c3ccccc3)CCCC2)nc1	NadD inh 32 | NadD inh conf inactive
CC1Cc2ccccc2N1CC(=O)NC(=O)NCc1ccco1 (stereo not drawn)	NadD inh 32 | NadD inh conf inactive
O=[N+]([O-])c1ccc(/C=N/Nc2nc(N3CCCCCC3)nc(N3CCCCCC3)n2)o1	NadD inh 65 | NadD inh conf inactive
O=C(N/N=C/c1coc2ccccc2c1=O)c1cn(-c2ccccc2)nc1-c1ccc(F)cc1	NadD inh 34 | NadD inh conf inactive
Cc1ccc(NC(=O)CC2Nc3ccccc3NC2=O)cc1Cl (stereo not drawn)	NadD inh 31 (no result: PREPL inhibitor, PP5 inh, PP1 counter) | NadD inh conf inactive
CC(C)Oc1cccc(-c2cc(C(=O)NC(=S)N(C)c3ccccc3C(=O)O)c3ccccc3n2)c1	none
Cc1ccc(NS(=O)(=O)c2coc(C(N)=O)c2)cc1F	none
CCSc1nsc(NC(=O)Nc2cccc(F)c2)n1	none
OC[C@@H]1CN(Cc2cccc(C(F)(F)F)c2)C[C@H](n2cnc3c(NC4CC4)ncnc32)O1	none (no result: PREPL inhibitor, PP5 inh, PP1 counter)
COc1cccc(-c2cnc3c(c2)C(=O)N([C@H](C)CO)C[C@@H](C)[C@H](CN(C)C(=O)Nc2ccccc2F)O3)c1	none (no result: PREPL inhibitor, PP5 inh, PP1 counter)
COc1ccc(OCc2nnc(SCC(=O)NC3CC4CCC3C4)o2)cc1 (stereo not drawn)	none
COc1cccc(C(=O)Oc2c(Br)cc(Br)cc2/C=N/NC(=O)c2cc(C)[nH]n2)c1	NadD inh 42.1 | NadD inh conf inactive
O=C(NC(=S)N1CCN(c2nc(-c3ccccc3)cs2)CC1)c1cncc(Br)c1	NadD inh 35 | NadD inh conf inactive
C[n+]1c(-c2ccccc2)cc2c(=Cc3ccccc3)c3ccccc3n21	none (no result: PREPL inhibitor, PP5 inh, PP1 counter)
CC(C)(C)S(=O)N1Cc2cc(C(=O)Nc3ccc(-c4ccccc4)cc3)nc(-c3cccc(-c4cc5ccccc5o4)c3)c2[C@@H]1CCO (stereo partly drawn)	NadD inh 35 (no result: PREPL inhibitor, PP5 inh, PP1 counter) | NadD inh conf inactive
O=C(Nc1cccc(S(=O)(=O)N2CCCCC2)c1)c1c2c(nc3ccccc13)CCN(Cc1ccccc1)C2	NadD inh 30 | NadD inh conf inactive
CCc1nnc(NS(=O)(=O)c2ccc(N=Cc3c(C)[nH]n(-c4ccc(Cl)cc4)c3=O)cc2)s1	NadD inh 31 | NadD inh conf 47
O=C(COC(=O)c1c2c(nc3ccccc13)/C(=C/c1ccco1)CC2)NC1CCCC1	NadD inh 52 (no result: PREPL inhibitor, PP5 inh, PP1 counter) | NadD inh conf 64
O=C(O)CN1C(=O)/C(=C\c2cc(Br)ccc2OCc2ccc(Cl)cc2)SC1=S	none (no result: PREPL inhibitor, PP5 inh, PP1 counter)
Cc1ccc(NC(=O)CN2C(=O)S/C(=C/c3ccc(O)c([N+](=O)[O-])c3)C2=O)cc1C	NadD inh 34.8 (no result: PREPL inhibitor, PP5 inh, PP1 counter) | NadD inh conf inactive
Cc1ccc(C2(c3ccc(C)cc3)CC2C(=O)Nc2ccc([N+](=O)[O-])cc2O)cc1 (stereo not drawn)	NadD inh 48 | NadD inh conf inactive
Cc1ccccc1S(=O)(=O)NC(=O)C1(C)CCN1C(=O)CCc1cccs1 (stereo not drawn)	none (no result: PREPL inhibitor, PP5 inh, PP1 counter)
COC(=O)c1ccc(C2/C(=C(\O)c3ccc4c(c3)OCCO4)C(=O)C(=O)N2CCCN2CCOCC2)cc1 (stereo not drawn)	none
Cn1c(=O)[nH]c(=O)c2c1[nH]c(=S)n2CCCc1ccccc1	NadD inh 32 (no result: PREPL inhibitor, PP5 inh, PP1 counter) | NadD inh conf inactive
O=C(O)c1cccc(NC(=S)NC(=O)c2ccc(-c3ccccc3)cc2)c1	none
CSc1nc(SCCO)c2sc3nc(-c4ccco4)c4c(c3c2n1)CC(C)(C)OC4	NadD inh 60 (not shown: PREPL inhibitor, PP5 inh, PP1 counter, Rpn11 block) | NadD inh conf inactive
Cc1cc2nc(-c3cccc(Br)c3)c(Cc3ccsc3)n2c(C)c1Br	NadD inh 41 (no result: PREPL inhibitor, PP5 inh, PP1 counter, Rpn11 block) | NadD inh conf inactive
Cc1nnc(N2C(=O)C(O)=C(C(=O)c3ccco3)C2c2ccc(F)cc2)s1 (stereo not drawn)	none
CCOc1ccc(CCNC(=O)COC(=O)c2sccc2C)cc1OCC	none
COc1ccc(CC(N)c2csc(NC(=O)Nc3ccccc3-c3ccccc3)n2)cc1 (stereo not drawn)	NadD inh 31 (no result: PREPL inhibitor, PP5 inh, PP1 counter) | NadD inh conf inactive
C(=C\c1ccco1)/c1ccc2ccccc2n1	NadD inh 43.8 | NadD inh conf inactive
O=[N+]([O-])c1ccc(N/N=C/c2sc(N3CCOCC3)nc2-c2ccccc2)c(S(=O)(=O)Nc2ccc(Cl)cc2)c1	NadD inh 58 (no result: PREPL inhibitor, PP5 inh, PP1 counter) | NadD inh conf inactive
